# This is one part of a sample in which hits are shown more often than they occur.
# Pf Dd2 inh – inhibitors of Plasmodium falciparum Dd2 growth | Potency, µM (series often up to 28.9 µM), for the others: at the highest dose activity, negative = inhibition, most hits filed as inhibitors | AID 1347417 | P. falciparum Dd2 growth, SYBR Green, 72 h | 4.3% of 120,000 active; active = well fitted inhibition curve with a large enough effect;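 also: plate controls were DMSO vehicle for no effect and reference drug for full effect; nearly all actives have a fitted effect of over 65% in size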
#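 Infected erythrocytes (Dd2, 0.3% parasitemia, 2.5% hematocrit final) are added to compound in RPMI-1640/Albumax II medium, grown 72 h at 37C in low oxygen, then lysed with saponin/Triton-X containing SYBR Green and read by fluorescence.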
# An asterisk follows results filed as active; i = inactive; ! = a repeat was not active; [ ] = another dose, or the depositor's remark. Potency is read from the fitted curve at half-maximal effect.
SMILES,Pf Dd2 inh
Cc1cc(C)n(CCC(=O)N2CC(Oc3ccccc3-c3nc(C4CC4)no3)C2)n1,-7%
CCCNC(=O)c1nnn2cc(C)[nH]c(=O)c12,61%
CCc1cccc(NC(=O)CC2CCCN(c3cnn(CC4CC4)c(=O)c3)C2)c1 (configuration not stated),-2%
CCC(C)Oc1ccccc1CNc1ncnc2c1c(C)nn2C (configuration not stated),-15%
COc1cc(NC(=O)N2CCCC(Cn3c(C4CC4)nc4cccnc43)C2)cc(OC)c1 (configuration not stated),-2%
Cc1cc2c(cc3c(SCC(=O)Nc4ccc(Cl)cc4F)nncn32)o1,117%[5.79 µM]
Cc1c(Cl)ccc2sc(NC(=O)c3ccc(S(=O)(=O)N4CCCC4)cc3)nc12,i
CC1(C(=O)NCCCN2CCc3ccccc3C2)CCCCC(=O)N1 (configuration not stated),-13%
COc1ccc(NC(=O)c2cccn2-c2nnc(N3CCCCC3)s2)cc1Cl,6%
CC(=O)N1CCC([C@@H]2CN(C(=O)COc3ccccc3)C[C@H]2CO)CC1,i
COc1ccc(C(C)=O)cc1CSc1nc(Nc2ccc(F)c(F)c2)c2ccccc2n1,11µM*
COCCN1C(=O)c2ccccc2C(C(=O)Nc2cc(Cl)ccc2OC)C12CCCC2 (configuration not stated),-20%
O[C@@H]1C[C@@H](c2nc(-c3ccc4c(c3)OCO4)no2)N(Cc2cccc(OC(F)(F)F)c2)C1,-10%
CCSc1nc2ccccc2c(OCc2cc(C(=O)OC)ccc2OC)c1C(=O)OC,-9%
CNC(=O)[C@@H]1C[C@@H](O)CN1C1CCN(C(=O)c2cccc(OC)c2)CC1,-6%
O=S(=O)(N[C@H]1[C@H](O)[C@H](O)C[C@@H]1c1cncnc1)c1ccc(Cl)cc1,6%[44.1 µM]
O=C(Cn1nc2c(cc1=O)CCCCC2)Nc1nc2c(s1)CCCC2,-3%
CCO[C@H]1C[C@@H](O)C12CCN(C(=O)c1cc3nc(C)cc(C)n3n1)CC2,-8%
Cc1cc(C)c(S(=O)(=O)Nc2ccc3oc4c(c3c2)CCCC4)cc1C,66%
CSc1cccc(NC(=O)O[C@@H]2CC[C@]3(C)C(CC[C@@H](O)[C@H]3CC(=O)NCc3ccccc3)[C@]2(C)CO)c1 (some centres not stated),11µM*
Cc1noc(C)c1-c1cnc2[nH]cc(CC(=O)NCc3cccnc3)c2c1,-11%[44.1 µM]
CCOc1ccccc1CC1C(=O)Nc2ccc(Br)cc21 (configuration not stated),13%
CC(C)CN1C(=O)c2ccccc2C(C(=O)NC(C)C)C12CCCCC2 (configuration not stated),2%
CN(C)S(=O)(=O)n1cc(/C=C(\NC(=O)c2ccccc2Cl)C(=O)NCCCn2ccnc2)c2ccccc21,i
O=S(=O)(NCCc1csc2nc(-c3ccc(F)cc3)nn12)c1ccc2c(c1)OCCO2,-8%
SMILES,Pf Dd2 inh
O=C1NCc2ccccc2CC12CCCN2Cc1ccccc1Cl (configuration not stated),-22%
CC(C)NC(=O)N1C[C@@H]2C[C@H](C1)c1ccc(C3CCCCC3)c(=O)n1C2,-19%[44.1 µM]
COc1ccc(CN2CCCC3(CN[S+](=O)([O-])c4cccnc4O3)C2)cc1 (configuration not stated),-23%
Cc1ccc(NC(=O)Cn2c(=O)oc3cc(S(=O)(=O)N4CCCCC4)ccc32)c(C)c1,-4%
COCCc1noc(C2Cc3ccccc3N2C(=O)NCC(=O)OC)n1 (configuration not stated),i[5.79 µM]
O=C1NC2(CCCN(Cc3ccccc3C(F)(F)F)C2)Oc2ccccc21 (configuration not stated),-4%
CCCCn1cc(S(=O)(=O)c2cc(C)ccc2C)c(=O)c2cc(F)c(F)cc21,-11%
COc1ccc(-c2cc3c(=O)n(CCNC(=O)c4ccc(F)cc4)ccn3n2)cc1,i
Cc1cccc(C(=O)NC2CCN(c3cc(-c4ccccc4)[nH]n3)C2)c1 (configuration not stated),i
CC1=C[C@@H](CNS(=O)(=O)c2cccc(C#N)c2)[C@H](C(C)C)C[C@H]1CC(=O)Nc1ccccn1,-21%
Cc1ccc(-n2c(SCC(=O)N3CCc4ccccc43)nc3c([nH]c4ccccc43)c2=O)cc1,-11%
COc1ncc(CN2CCc3c(n(CCOc4ccccc4)n(-c4ccccc4)c3=O)C2)cn1,13%
CCSc1ncc(Cl)c(C(=O)Nc2ccc(S(=O)(=O)N3CCCCC3)cc2)n1,6%
CC(C)(C)CC(=O)N1CCN2C(=O)c3cc(-c4ccc(Cl)cc4)ccc3NC(=O)[C@H]2C1,-22%
Cc1ccc2c(=O)c(C(=O)c3cccc(Cl)c3)cn(CC(=O)NCc3ccc(F)cc3)c2n1,-7%
O=C(CSc1nc2cc(C(=O)NC3CCCC3)ccc2c(=O)n1CC1CCCO1)c1ccc(F)cc1 (configuration not stated),-26%
Cc1ccc2oc(-c3ccc(C)c(NC(=O)c4ccc(N5CCC(C)CC5)c([N+](=O)[O-])c4)c3)nc2c1,29%
O=C(NCc1ccccc1Cl)C1CCN(S(=O)(=O)c2ccc3c(c2)CCCN3C(=O)C2CCC2)CC1,i
COc1ccc(S(=O)(=O)c2c(O)c(C)cc(NC(=O)c3ccccc3)c2C(C)C)cc1,i
CC(C)(C)OC(=O)N1CCC(c2c(C(=O)NCCc3ccccc3)cnn2-c2ccc(F)cc2)CC1,11µM*
CCCN(Cc1ccncc1)C(=O)c1cnc(-c2ccccn2)[nH]c1=O,13µM*
Cc1cnc(CC2CCCN(C(=O)CCc3c[nH]c4ccccc34)C2)n1C(C)C (configuration not stated),4.5µM*
Cc1cn2c(=O)c(S(=O)(=O)N3CCN(c4cc(Cl)ccc4C)CC3)c(C)nc2s1,2%
O=C(Cc1cccc(F)c1)NCCC1CCN(C(=O)Nc2ccc(F)cc2)CC1,i
O=C(N[C@@H]1CN(C(=O)Nc2ccccc2)CCC[C@H]1O)c1ccc(OCc2ccccc2)cc1,-16%
SMILES,Pf Dd2 inh
CC(=O)c1ccc(N2CCN(C(=O)c3ccc(Cn4c(=O)[nH]c5ccccc5c4=O)cc3)CC2)cc1,7.9µM*
O=C(CN1C(=O)C2(SCC(=O)N2c2ccc(F)c(F)c2)c2ccccc21)Nc1ccccc1F (configuration not stated),13µM*
CN(C)c1ncnc2sc3c(c12)CCN(Cc1ccc2cc[nH]c2c1)C3,1.3µM*
COCCOC1CCN(C(=O)COc2ccccc2)CC1,3%
Cc1ccc(C)c(N2CCN(C(=O)c3cnn(-c4ccccc4Cl)c3C3CCN(C(=O)OC(C)(C)C)CC3)CC2)c1,3.5µM*
COc1ccccc1OCCn1c(COc2cc(C)ccc2C)nc2ccccc21,6.3µM*
Cn1cc(CC(=O)N2CCCc3ncc(C(=O)NCc4ccoc4)cc32)c2ccccc21,i
CCOC(=O)C1CCN(c2nc3c(S(=O)(=O)c4ccccc4)nnn3c3ccc(Cl)cc23)CC1,8.9µM*
CC1=C[C@@H](CN2CCN(C)CC2)[C@H](C(C)C)C[C@H]1Cc1nnc(-c2ccc(N(C)C)cc2)o1,4µM*
Cc1oc2ncn(CC(C)C)c(=O)c2c1C(=O)Nc1ccc(Cl)cn1,48%
COc1ccc(Nc2ncnc3sc4c(c23)CCCC4)cc1,4%
COc1cccc(Cn2c(=O)n(CC3CCC(C(=O)NC(C)C)CC3)c(=O)c3sccc32)c1 (configuration not stated),-8%
Cc1cccn2c(=O)cc(COc3cccc(NC(=O)Nc4cccc(Cl)c4)c3)nc12,i
CN1CCCC2(C1)CN(C)c1ccc(C(=O)NCCc3ccccc3)cc12 (configuration not stated),-27%[44.1 µM]
O=C1NC(=NC2CCCC2)C2(CCCN([S+](=O)([O-])c3cccc(C(F)(F)F)c3)C2)N1c1cc(F)cc(F)c1 (configuration not stated),10µM*!
